HT1080-NT tox: kills 2HG-producing HT-1080-NT fibrosarcoma cells; HT-1080-NT fibrosarcoma viability, CellTiter-Glo ATP luminescence, 48 h; hit rate 1.6% among 360,000; Potency, µM (titrated, usually from 46.1 µM), for the others: at the top dose activity, negative = less viability, actives largely listed as cytotoxic; AID 686970;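 note: NT is the 2HG producing partner of a matched IDH1 knockdown line; potency is the fitted concentration of half-maximal effect; 0% = DMSO-treated cells and -100% = media-only wells without cells; nearly all actives have a fitted effect of over 55% in size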
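Fibrosarcoma NT cells, 750 per well in 5% FBS RPMI, were exposed to compound for 48 hours. Viability: CellTiter-Glo luminescence.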
KB-3-1 cytotox: kills parental KB-3-1 adenocarcinoma cells; Potency, µM (titrated, usually from 46.1 µM), usual class: cytotoxic; hit rate 1.4% among 400,000; KB-3-1 viability, CellTiter-Glo ATP luminescence, 72 h; note: potency is the fitted concentration of half-maximal effect; nearly all actives have a fitted effect of over 60% in size
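Here the drug-naive KB-3-1 line serves as comparator for MDR sub-line selectivity; cells received compound titrations, 72 h at 37 °C, then CellTiter-Glo readout.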
IL1B secr inh: inhibitors of inflammasome signaling (IL-1 beta secretion). hit rate 4.7% among 360,000. AID 743279. activity change, % at 57.5 µM. THP-1 LPS/ATP IL-1B secretion, AlphaLISA, 16 h; active compounds read low; in the data active = activity change below about -50%; inconclusive = mostly about -30% to -49%
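Secreted IL-1B measured by AlphaLISA bead assay after 16 h compound exposure of THP-1 cells; compounds (final up to 57.5 uM) added 1 h before LPS (250 ng/mL) and ATP (1.25 mM) stimulation; lower signal means less secretion.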
HT1080 IDH1KD tx: HT-1080 IDH1 knockdown cell toxicity (counter line); HT-1080 IDH1 knockdown viability, ATP luminescence, 48 h; hit rate 2% among 360,000; Potency, µM (highest dose often 46.1 µM), for inactives: at the highest dose activity, negative = toxicity, usual class: cytotoxic; AID 686971;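 note: potency is the fitted concentration of half-maximal effect; 0% = DMSO wells and -100% = cell-free medium wells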
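Assay cells: HT-1080 with IDH1 knockdown, 750 per well, RPMI/5% FBS. Exposure: 48 h at 37 °C following 2 h pre-incubation. Read: CellTiter-Glo luminescence; fitted concentration-response, curve class assigned.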
KB-V1 cytotox: KB-V1 MDR subline cytotoxicity; KB-V1 MDR cells viability, CellTiter-Glo, 72 h; Potency, µM (top dose mostly 46.1 µM), most hits filed as cytotoxic; AID 1347076; hit rate 3.4% among 400,000; note: potency is the fitted concentration of half-maximal effect; nearly all actives have a fitted effect of over 60% in size
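KB-V1 MDR subline cells in DMEM (phenol-red free, 10% FBS) exposed to compounds in qHTS concentration series for 72 h at 37 degrees C. Viability read by CellTiter-Glo luminescence; concentration-effect curves fitted after normalization and correction.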
Numbers without * were called inactive; i = inactive; ? = inconclusive; nt = no result given; ! = repeats disagree; [ ] = dose if it differs, or a comment. The list is not random: actives were taken first. Their share in the collection is about 8.8%. Unless noted, calls come from the whole dose curve; as a rule, active = well fitted curve in the direction sought with a large enough effect; inconclusive = small, poorly fitted or top-dose-only effect, or another doubt; inactive = no such curve, though single readings can be large; an effect the other way counts as inactive or inconclusive. Unless noted, % is set by controls: 0 for no effect and ±100 for the full control effect.

SMILES | HT1080-NT tox | KB-3-1 cytotox | IL1B secr inh | HT1080 IDH1KD tx | KB-V1 cytotox
O=C(CSc1ccc(F)cc1)N1CCOCC1 | -2% | i | 10 | 6% | i
CCOC(=O)Cc1[nH]nc2c1C(C1C=CCCC1)C(C#N)=C(N)O2 (configuration not stated) | ? | i | -90* | 21µM* | i
Cc1ccc(-n2c(=O)c3c(c4cc(C)ccc4n3C)n(CC(=O)Nc3c(C)cccc3C)c2=O)cc1 | nt | i | nt | nt | i
N#Cc1ccccc1S(=O)(=O)N1CCN(C(=O)CN(Cc2ccco2)Cc2cccs2)CC1 | -5% | i | -17 | -2% | i
Nc1ccc(O)c2c1C(=O)c1ccccc1C2=O | ? | i | -57* | -28% | i
CCCCCCSc1ccc([C@@H]2[C@H]3C(=O)N(CC)C(=O)[C@H]3[C@]3(C(=O)OC)CCCN23)cc1 | -1% | i | -1 | -14% | i
CCOc1ccc(-c2cc(NC(=O)Nc3ccc(Cl)cc3)c(C(=O)OC)s2)cc1 | nt | ? | nt | nt | i
COc1ccc(NC(=O)c2csc3c2CCCCC3)c(OC)c1 | 1% | ? | -175* | -7% | ?
CN1CCc2c1nc1ccccc1c2N (tested in a mixture with another compound) | 3% | i | -24 | -2% | i
C=CCNc1nc(NCCOC)c2sc(-c3ccccc3)cc2n1 | ? | i | -113* | ? | ?
O=C(NCc1ccco1)c1cnn2c1NC(c1ccccc1)CC2C(F)(F)F (configuration not stated) | -12% | i | -10 | -14% | i
CCN1CC(CN(C)Cc2cn(-c3ccc(C)cc3)nc2-c2cccc(C)c2)CC1=O (configuration not stated) | -24% | i | -86* | -14% | i
CC(C)C(=O)NCCc1nc2ccccc2n1CCc1ccccc1 | 1% | i | -63* | 25% | i
COc1cc(/C=N/Nc2ccccc2[N+](=O)[O-])cc(OC)c1O | -19% | i | 1 | -22% | i
C/C(=N\NC(=O)c1ccc(O)cc1)c1ccc2c(c1)Nc1ccccc1S2 | 18µM* | i | -101* | 8.2µM* | ?
O=C1CC(N(Cc2cccs2)C(=O)Nc2ccccc2)C(=O)N1c1ccc(Cl)cc1 (configuration not stated) | -1% | i | 7 | -3% | 18µM*
Cc1ccc(Cl)cc1N(C)C(=O)c1sc2nc3n(c(=O)c2c1C)CCCC3 | nt | i | nt | nt | i
O=C(C[n+]1csc2ccccc21)c1ccc(O)c(O)c1 | nt | i | nt | nt | i
COc1ccc(/C=N/NC(=O)c2cccc([N+](=O)[O-])c2)cc1O | -15% | i | 7 | -19% | i
FC(F)(F)c1ccc(Cl)c(-n2c(-c3cc(C4CC4)[nH]n3)n[nH]c2=S)c1 | 0% | i | 24 | 12% | i
N#Cc1ccc(-c2nc3ccc(Br)cn3c2Cc2ccccc2)cc1 | -10% | 21µM* | -7 | -11% | i
COc1ccccc1C(=O)Nc1nc(-c2ccc(S(=O)(=O)N3CCOCC3)cc2)cs1 | ? | 15µM* | ? | ? | 4.6µM*
COc1cccc(CNC(=O)C2CCCN(C(=O)c3ccc(Cl)cc3)C2)c1 (configuration not stated) | 1%[9.24 µM] | i | 10 | 1% | i
COc1ccc(C(=O)NNC(=O)CN2CCC(n3nnc4cc(C(F)(F)F)ccc43)CC2)cc1 | 0% | i | 27 | -2% | i
CC(C)(C)NC(=O)C(c1ccc(C(F)(F)F)cc1)n1c(=O)c(-c2cc3ccccc3[nH]2)nc2ccccc21 (configuration not stated) | ? | i | 150 | 21µM* | i
SMILES | HT1080-NT tox | KB-3-1 cytotox | IL1B secr inh | HT1080 IDH1KD tx | KB-V1 cytotox
CC(Nc1cc(C)cc(C)c1)=[N+](C)CCNS(=O)(=O)c1ccc(Cl)cc1 | -1% | i | -79* | -12% | i
CSc1nc(C)cc(OCC(=O)N/N=C/c2ccccc2O)n1 | ? | 5.8µM* | 49 | ? | i
C=CCNC(=S)NNC(=O)c1cccn(Cc2ccc(Cl)cc2Cl)c1=O | 3% | i | 14 | -21% | 23µM*
N=c1cc(C2(O)CCCCC2)n2c(nc3ccccc32)s1 | 4% | ? | ? | 25% | 16µM*
COc1cc(-c2n[nH]c(=S)n2-c2cc(C(F)(F)F)ccc2Cl)cc(OC)c1OC | 3% | i | 33 | 3% | 13µM*
CCCCOCCCNC(=O)C[C@@H]1C[C@@]2(C(=O)OC)CC(C)(C)CC=C2N(Cc2ccccc2)C1=O | -23% | i | ? | -11% | ?
CC(=O)c1ccc(OC(=O)/C=C/c2ccccc2)cc1 | 15% | i | -5 | 11% | ?
O=C(COC(=O)c1ccc2c(c1[N+](=O)[O-])C(=O)c1ccccc1C2=O)NC1CC1 | ? | ? | -77* | ? | i
Cc1ccc(NC(=O)CN2C(=O)COc3ccc(C)cc32)nc1 | 11% | i | 0 | -3% | 15µM*
CCN1C(=O)[C@H]2[C@@H](c3ccc(OC)cc3)N[C@]3(CCCN(Cc4ccc(C)cc4)C3=O)[C@H]2C1=O | 2% | i | -3 | -1% | i
COc1cccc(C(=O)OCC(=O)NCCCc2ccccc2)c1 | 3% | i | 6 | 0% | i
CN(C)c1ccc(C=O)cc1[N+](=O)[O-] | nt | i | nt | nt | i
CC(C)OC(=O)c1cc2c(ccn2C)n1CC(=O)N(Cc1ccccc1)c1ccc(F)cc1 | ? | i | 0 | 21µM* | i
O=C(c1ccccc1)N1CCN(CCc2ccncc2)CC1 | nt | i | nt | nt | i
COc1ccc(CNC(=O)/C=C/c2ccc(S(=O)(=O)N3CCOCC3)cc2)cc1 | 2% | i | 0 | 2% | i
CCOC(=O)N1CCN(Cc2cc(=O)oc3ccc(Cl)cc23)CC1 | -5% | i | -3 | 4% | 18µM*
COc1ccc(N(C(=O)c2ccccc2C)S(=O)(=O)c2ccc(C)cc2)cc1 | nt | i | nt | nt | i
CCOC(=O)C1CCCN(C(=O)c2cc(Nc3ccc(OC)c(OC)c3)nc3ccccc23)C1 (configuration not stated) | 0% | i | -93* | -12% | i
